# Measured values published in PubChem BioAssay (NCATS).
# Records with an inconclusive call do not appear. Where a call stands in place of a potency, no number is given. Calls of active or inactive are those of the source. Unless noted, calls follow the shape of the dose curve; as a rule, active = well fitted curve in the direction sought with a large enough effect; inconclusive = small, poorly fitted or top-dose-only effect, or another doubt; inactive = no such curve, though single readings can be large; an effect the other way counts as inactive or inconclusive.
# Legend:
# Furin (Homo sapiens) = Furin (Homo sapiens) (UniProt P09958); assay: Furin counterscreen qHTS for Zika virus inhibitors (AID 1347149); also: nearly all actives have a fitted effect of over 70% in size; also: potency is read from the fitted curve at half-maximal effect;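 as to activity change, negative = inhibition: purified recombinant full-length human furin enzyme at 5 nM; fluorescence gain from furin cutting a BOC-RVRR-AMC peptide substrate over 15 min; top concentration of the series differs between compounds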
# Chain of Furin (Homo sapiens) (P09958 whole entry, looked up): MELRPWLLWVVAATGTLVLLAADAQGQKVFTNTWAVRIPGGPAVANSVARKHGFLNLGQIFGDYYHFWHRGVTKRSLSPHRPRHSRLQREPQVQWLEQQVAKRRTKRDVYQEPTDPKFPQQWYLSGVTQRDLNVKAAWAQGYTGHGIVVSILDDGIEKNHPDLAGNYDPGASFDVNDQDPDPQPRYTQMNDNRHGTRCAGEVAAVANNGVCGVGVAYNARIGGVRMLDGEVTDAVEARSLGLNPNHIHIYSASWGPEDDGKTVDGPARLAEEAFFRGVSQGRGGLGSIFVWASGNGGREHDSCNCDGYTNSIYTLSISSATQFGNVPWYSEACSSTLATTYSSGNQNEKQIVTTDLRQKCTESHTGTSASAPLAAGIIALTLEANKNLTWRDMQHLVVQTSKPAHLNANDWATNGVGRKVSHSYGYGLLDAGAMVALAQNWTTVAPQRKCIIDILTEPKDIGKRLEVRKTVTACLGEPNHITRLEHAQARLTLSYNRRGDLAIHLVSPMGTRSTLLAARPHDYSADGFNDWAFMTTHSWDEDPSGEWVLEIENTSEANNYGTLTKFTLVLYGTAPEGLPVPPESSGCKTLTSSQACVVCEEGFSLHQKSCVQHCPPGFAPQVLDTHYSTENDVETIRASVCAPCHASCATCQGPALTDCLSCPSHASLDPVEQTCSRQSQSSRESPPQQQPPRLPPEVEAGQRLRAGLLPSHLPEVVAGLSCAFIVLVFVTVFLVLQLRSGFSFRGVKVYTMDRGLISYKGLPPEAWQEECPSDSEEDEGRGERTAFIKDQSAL
# In short: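 Fluorogenic cleavage of BOC-RVRR-AMC (2 microM final, Km ~15 µM) was monitored (ex 340, em 450 nm) at 37C after 15 min RT preincubation of 5 nM furin with compounds in HEPES pH 7.0 buffer with CaCl2 and Triton X-100. Percent inhibition was fitted to a 4-parameter Hill curve.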
# [1] = ZIKV-mCherry secondary qHTS for Zika virus inhibitors (AID 1347158); also: top concentration of the series differs between compounds
# In short: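 Vero cells, 5,000/well, plated overnight at 37 °C, then compound added and infected with recombinant ZIKV-mCherry at MOI 1 for 48-72 h. PFA-fixed, Hoechst nuclear stain, high-content imaging; cells with mCherry intensity above 450 RFU scored infected, reported as percent infection.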
# [2] = test system: Zika virus NS2B-NS3 protease (linked); assay: 384 well plate NINDS AMC confirmatory qHTS for Zika virus inhibitors (AID 1347163); also: nearly all actives have a fitted effect of over 50% in size; also: potency is read from the fitted curve at half-maximal effect;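 as to activity change, negative = inhibition: linked protease at 5 30 or 60 nM final depending on run; fluorescence of AMC released from Ac-VKTGKR-AMC peptide cleaved by the protease; top concentration of the series differs between compounds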
# In short: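 Linked protease 5/30/60 nM final; cpds up to 1 mM final, ~15 min preinc. Substrate Ac-VKTGKR-AMC 30 microM final. RT, dark, 25 min; FI ex 355/em 460; normalized to no-enzyme/no-inhibitor ctrls.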
# [3] = test system: Zika virus NS2B-NS3 protease (linked construct); assay: 384 well plate NINDS Rhodamine confirmatory qHTS for Zika virus inhibitors (AID 1347164);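 also: fluorescence from protease cleavage of Ac-LKRR-rhodamine 110 substrate; nearly all actives have a fitted effect of over 65% in size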; also: potency is read from the fitted curve at half-maximal effect; as to activity change, negative = inhibition: top concentration of the series differs between compounds
# In short: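 Linked protease at a final 5 nM, 30 nM or 60 nM was preincubated ~15 min with compounds, then given 10 microM Ac-LKRR-Rhodamine 110. Fluorescence (ex 485/em 538 nm) after 25 min in the dark at room temperature.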
# [4] = Tertiary RLuc qRT-PCR qHTS assay for Zika virus inhibitors (AID 1347169); also: top concentration of the series differs between compounds; nearly all actives have a fitted effect of over 55% in size
# In short: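 Vero cells (1,000 per well) plated overnight at 37 degrees C, treated with compound in DMSO, then infected with recombinant ZIKV-RLuc (Cambodian) at MOI 1-2 for 48-72 hrs. Live-cell Renilla luciferase substrate added; luminescence read after 1-1.5 hrs.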
# [5] = Confirmatory screen GU Rhodamine qHTS for Zika virus inhibitors qHTS (AID 1347157); also: nearly all actives have a fitted effect of over 70% in size; also: potency is read from the fitted curve at half-maximal effect
# In short: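 Unlinked NS2B/NS3, 25 nM; Rhod110 peptide, 1.5 microM; compounds, up to 114 microM. Reaction run 15 min at RT in 10 mM Tris-HCl pH 8.0, 0.01% Tween 20; kinetic fluorescence change fitted with a 4-parameter Hill model.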
# [6] = molecular target: Calcium and integrin-binding protein 1 (Homo sapiens) (UniProt Q99828); assay: Primary qHTS for Identification of Calcium Integrin Binding Protein 1 (CIB1) Competitor (AID 1508620);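 also: GST tagged CIB1 binding a fluorescein labelled alphaIIb integrin peptide tracer; top concentration of the series differs between compounds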
# Chain of Calcium and integrin-binding protein 1 (Homo sapiens) (Q99828 whole entry, looked up): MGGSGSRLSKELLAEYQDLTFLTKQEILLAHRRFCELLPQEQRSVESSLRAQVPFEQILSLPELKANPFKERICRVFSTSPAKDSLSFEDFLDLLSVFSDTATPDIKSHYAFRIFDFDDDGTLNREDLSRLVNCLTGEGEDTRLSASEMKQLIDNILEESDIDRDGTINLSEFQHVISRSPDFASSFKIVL
# In short: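 Fluorescence polarization competition: CIB1-GST (1 uM final) preincubated with compound 15 min at room temperature, then FITC-labeled alphaIIb peptide (100 nM final) added for another 15 min. Polarization read at Ex 480/Em 540.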
# [7] = molecular target: Cytochrome P450 2D6 (Homo sapiens) (UniProt P10635); assay: Cytochrome P450 family 2 subfamily D member 6 (CYP2D6) small molecule antagonists: luciferase biochemical (cell-free) qHTS assay (AID 1645840; active = well fitted curve in the direction sought with a large enough effect in the repeat runs; an effect the other way counts as inactive or inconclusive; also: potency is read from the fitted curve at half-maximal effect; nearly all actives have a fitted effect of over 55% in size)
# Chain of Cytochrome P450 2D6 (Homo sapiens) (P10635 whole entry, looked up): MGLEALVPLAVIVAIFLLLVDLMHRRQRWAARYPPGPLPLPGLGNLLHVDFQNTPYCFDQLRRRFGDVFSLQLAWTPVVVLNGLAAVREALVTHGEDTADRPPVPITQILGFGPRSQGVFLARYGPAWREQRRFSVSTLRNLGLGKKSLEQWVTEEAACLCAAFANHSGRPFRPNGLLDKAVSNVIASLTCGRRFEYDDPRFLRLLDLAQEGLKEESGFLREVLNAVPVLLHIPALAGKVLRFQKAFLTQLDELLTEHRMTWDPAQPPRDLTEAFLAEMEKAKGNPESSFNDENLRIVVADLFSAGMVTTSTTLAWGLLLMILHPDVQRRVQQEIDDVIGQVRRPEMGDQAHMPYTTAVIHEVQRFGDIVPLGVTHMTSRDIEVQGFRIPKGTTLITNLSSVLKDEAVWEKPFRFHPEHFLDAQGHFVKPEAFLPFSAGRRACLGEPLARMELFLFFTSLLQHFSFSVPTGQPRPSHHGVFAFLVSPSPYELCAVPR
# In short: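 P450-Glo luminescent screen: recombinant CYP2D6 enzyme–proluciferin substrate mix preincubated with compound 10 min at room temperature, then NADPH regeneration added for 1 h at room temperature. Detection reagent added for 20 min; luciferin light read as relative luminescence units.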
# [8] = molecular target: Cytochrome P450 2C9 (Homo sapiens) (UniProt P11712); assay: Cytochrome P450 family 2 subfamily C member 9 (CYP2C9) small molecule antagonists: luciferase biochemical (cell-free) qHTS assay (AID 1645842; active = well fitted curve in the direction sought with a large enough effect in the repeat runs; an effect the other way counts as inactive or inconclusive; also: potency is read from the fitted curve at half-maximal effect; nearly all actives have a fitted effect of over 55% in size)
# Chain of Cytochrome P450 2C9 (Homo sapiens) (P11712 whole entry, looked up): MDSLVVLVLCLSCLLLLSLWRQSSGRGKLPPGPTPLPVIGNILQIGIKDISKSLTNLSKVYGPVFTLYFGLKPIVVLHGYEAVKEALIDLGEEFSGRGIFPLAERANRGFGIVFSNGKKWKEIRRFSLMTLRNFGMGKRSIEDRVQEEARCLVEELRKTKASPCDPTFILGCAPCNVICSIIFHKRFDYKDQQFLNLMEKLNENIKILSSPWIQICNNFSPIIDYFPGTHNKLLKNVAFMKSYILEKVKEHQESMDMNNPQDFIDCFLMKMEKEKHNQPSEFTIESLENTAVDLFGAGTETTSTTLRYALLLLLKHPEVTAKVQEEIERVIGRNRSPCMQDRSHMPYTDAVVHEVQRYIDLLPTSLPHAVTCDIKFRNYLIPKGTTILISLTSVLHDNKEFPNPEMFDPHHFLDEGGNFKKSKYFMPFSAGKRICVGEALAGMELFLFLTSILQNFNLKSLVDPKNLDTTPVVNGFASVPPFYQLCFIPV
# In short: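 Luminescence, after 20 min with luciferin detection reagent, reflected CYP2C9 turnover during a 1 h NADPH-driven reaction at 37C. Enzyme-substrate mix contained 0.4% bovine serum albumin and was preincubated with compound 10 min at room temperature.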
# [9] = Confirmatory screen NINDS Rhodamine qHTS for Zika virus inhibitors (AID 1347161);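 also: purified Zika NS2B-NS3 protease with linked NS2B cofactor domain and Rhodamine110 peptide substrate; nearly all actives have a fitted effect of over 60% in size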
# In short: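 Rhodamine110-peptide cleavage (1.5 µM substrate) by 25 nM linked NS2B-NS3 enzyme at pH 8.0 (Tris, Tween 20), after 15 min RT preincubation with compounds; 15-min fluorescence change normalized to controls and Hill-fitted.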
# [10] = molecular target: Cytochrome P450 3A4 (Homo sapiens) (UniProt P08684); assay: qHTS Assay for Inhibitors and Substrates of Cytochrome P450 3A4 (AID 884); also: nearly all actives have a fitted effect of over 50% in size
# Chain of Cytochrome P450 3A4 (Homo sapiens) (P08684 whole entry, looked up): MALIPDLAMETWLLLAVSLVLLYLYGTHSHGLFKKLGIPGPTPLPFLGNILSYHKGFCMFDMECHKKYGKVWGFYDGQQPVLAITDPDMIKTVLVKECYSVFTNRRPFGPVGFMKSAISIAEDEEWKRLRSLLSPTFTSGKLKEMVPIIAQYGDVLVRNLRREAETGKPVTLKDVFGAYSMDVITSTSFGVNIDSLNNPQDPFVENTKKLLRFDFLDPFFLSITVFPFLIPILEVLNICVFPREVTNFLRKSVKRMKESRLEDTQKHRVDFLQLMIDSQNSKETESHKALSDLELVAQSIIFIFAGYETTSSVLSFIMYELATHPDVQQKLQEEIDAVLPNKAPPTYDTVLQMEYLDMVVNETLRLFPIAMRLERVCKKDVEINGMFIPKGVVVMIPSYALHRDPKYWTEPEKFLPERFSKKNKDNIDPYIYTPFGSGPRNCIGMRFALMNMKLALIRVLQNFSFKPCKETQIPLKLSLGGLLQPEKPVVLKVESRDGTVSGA
# In short: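 20 nM human CYP3A4 with 25 uM Luciferin-PPXE (at KM) in 200 mM KPO4, preincubated 10 min with compound; NADPH regeneration started a 60 min RT reaction. Luciferin detected by luminescence, normalized to 57 uM ketoconazole as full inhibition.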
# [11] = Confirmation and Secondary Assay for Modulators of Hemoglobin Beta Chain Splicing at IVS2 654 locus (AID 910);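 also: per-well total GFP intensity by laser scanning cytometry after 2-day treatment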
# In short: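 HeLa cells stably carrying EGFP interrupted by mutant beta-globin IVS2-654 intron (CMV-driven) were treated with compound for 2 days at 37C; corrected splicing was scored as total peak GFP intensity per well (488 nm excitation, 500-520 nm emission).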
# [12] = Confirmation and Secondary Assay for Modulators of Hemoglobin Beta Chain Splicing at IVS2 705 locus (AID 930);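 also: HeLa cells stably expressing the EGFP-705 splicing reporter; GFP fluorescence per well restored by corrected splicing of the IVS2-705 intron in EGFP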
# In short: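 First, HeLa EGFP-705 cells are seeded at 500/well in Optimem with 2% FCS and left overnight. Next, compound or DMSO is added for 2 days. Finally wells are laser-scanned and total peak GFP intensity scored.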
# [13] = qHTS Assay for Lipid Storage Modulators (AID 1519; calls by dose curve); conditions: Drosophila S3 cells, BODIPY lipid droplet/cell ratio, laser cytometry, cells loaded with oleic acid
# In short: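 Cells seeded at 5,000 per well were treated with compounds over a concentration series and loaded with oleic acid (400 uM, as added). Lipid droplet fluorescence (488 nm excitation, 500-530 nm channel) was read by laser-scanning cytometry and normalized to 20 uM Triacsin C.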
# [14] = molecular target: Ubiquitin carboxyl-terminal hydrolase 1 (Homo sapiens) (UniProt O94782); assay: Inhibitors of USP1/UAF1: Pilot qHTS (AID 504865);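 also: rhodamine fluorescence freed from ubiquitin-rhodamine substrate followed over time; top concentration of the series differs between compounds; nearly all actives have a fitted effect of over 35% in size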
# Chain of Ubiquitin carboxyl-terminal hydrolase 1 (Homo sapiens) (O94782 whole entry, looked up): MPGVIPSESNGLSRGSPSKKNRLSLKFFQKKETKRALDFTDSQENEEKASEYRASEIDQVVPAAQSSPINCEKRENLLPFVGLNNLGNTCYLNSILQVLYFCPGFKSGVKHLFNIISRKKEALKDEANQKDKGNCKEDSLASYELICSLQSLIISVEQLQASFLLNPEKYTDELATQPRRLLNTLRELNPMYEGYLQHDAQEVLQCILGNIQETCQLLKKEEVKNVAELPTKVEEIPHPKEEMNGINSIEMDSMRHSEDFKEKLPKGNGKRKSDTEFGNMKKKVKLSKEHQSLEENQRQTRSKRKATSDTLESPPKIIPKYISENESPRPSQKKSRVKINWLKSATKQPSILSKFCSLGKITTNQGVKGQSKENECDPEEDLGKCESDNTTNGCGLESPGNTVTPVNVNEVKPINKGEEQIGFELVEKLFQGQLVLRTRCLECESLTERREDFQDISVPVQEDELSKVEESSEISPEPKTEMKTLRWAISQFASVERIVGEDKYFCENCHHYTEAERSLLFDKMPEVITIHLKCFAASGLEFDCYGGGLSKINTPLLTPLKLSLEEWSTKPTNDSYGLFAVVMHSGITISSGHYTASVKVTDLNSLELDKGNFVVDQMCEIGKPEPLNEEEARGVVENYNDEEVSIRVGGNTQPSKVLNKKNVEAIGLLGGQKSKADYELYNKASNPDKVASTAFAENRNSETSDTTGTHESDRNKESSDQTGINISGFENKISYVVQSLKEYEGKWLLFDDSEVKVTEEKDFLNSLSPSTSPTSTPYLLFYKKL
# In short: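 USP1/UAF1 complex (1nM) preincubated with compound 15 min at room temperature, then Ub-Rho substrate (150nM final) added. Fluorescence read kinetically at 480/540 nm, 6 reads every 60 seconds. Buffer: 50mM HEPES pH 7.8, 0.5mM EDTA, 0.1 mg/ml BSA, 1mM TCEP, 0.01% Tween-20.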
smiles,measurement,setting,value
Cc1oc2c(cc(NS(=O)(=O)c3ccc(C(C)C)cc3)c3ccccc32)c1C(=O)OCc1ccccc1,Potency,Furin (Homo sapiens),inactive
same,Potency,[1],inactive
same,Potency,[2],inactive
O=C(O)COc1ccc(-c2nccc3c2C(=O)N(Cc2cccc(C(F)(F)F)c2)CC(COc2cccc(F)c2)O3)cc1 (stereo not given),Potency,Furin (Homo sapiens),inactive
same,Potency,[1],inactive
same,Potency,[3],28.2 µM (active)
same,Potency,[4],inactive
O=C(OCC#CCSc1nnc(-c2cccc3ccccc23)o1)c1ccc(SC(F)(F)F)cc1,Potency,Furin (Homo sapiens),52.7 µM (active)
same,Potency,[5],inactive
same,Potency,[4],inactive
same,outcome,[6],inactive
Cc1ccc(-c2nnc(Nc3ccc(Br)cc3)c3ccccc23)cc1S(=O)(=O)NCc1nc2ccccc2[nH]1,Potency,Furin (Homo sapiens),52.7 µM (active)
same,Potency,[1],inactive
same,Potency,[2],inactive
same,Potency,[3],inactive
same,Potency,[7],3.38 µM (active)
same,Potency,[8],0.849 µM (active)
O=C(Nc1ccc(-c2nc3ccccc3s2)c(O)c1)c1ccc(Br)cc1,Potency,Furin (Homo sapiens),inactive
same,Potency,[5],inactive
same,Potency,[4],inactive
O=c1oc2ccc3ccccc3c2cc1-c1nnc(Nc2cc(C(F)(F)F)ccc2Cl)s1,Potency,Furin (Homo sapiens),inactive
same,Potency,[9],inactive
same,Potency,[4],inactive
CCCCc1nn2c(=O)cc(COC(=O)c3cccc(NC(=O)c4cccc(Cl)c4)c3)nc2s1,Potency,Furin (Homo sapiens),29.6 µM (active)
same,Potency,[5],inactive
same,Potency,[4],inactive
O=C(OCC#CCSc1nnc(-c2cccc3ccccc23)o1)c1ccc(Cl)c(C(F)(F)F)c1,Potency,Furin (Homo sapiens),52.7 µM (active)
same,Potency,[5],25.1 µM (active)
same,Potency,[4],inactive
O=C(Nc1ccc(C(=O)OCc2cc(=O)n3c4c(sc3n2)CCCC4)cc1)c1ccccc1,Potency,Furin (Homo sapiens),41.8 µM (active)
same,Potency,[5],inactive
same,Potency,[4],inactive
CCOC(=O)c1ccc(NC(=O)Cn2nnc(-c3ccc(C(F)(F)F)cc3)n2)cc1,Potency,Furin (Homo sapiens),inactive
same,Potency,[5],inactive
same,Potency,[4],inactive
CC(C)c1nn2c(=O)cc(COC(=O)c3ccc(NC(=O)COc4ccccc4)cc3)nc2s1,Potency,Furin (Homo sapiens),inactive
same,Potency,[5],inactive
same,Potency,[4],inactive
Cc1cccc(C(=O)Nc2ccc(C(=O)OCc3cc(=O)n4nc(C5CC5)sc4n3)cc2)c1,Potency,Furin (Homo sapiens),26.4 µM (active)
same,Potency,[1],inactive
same,Potency,[2],inactive
same,Potency,[4],inactive
O=C(O)Cc1cc(I)c(Oc2cc(I)c(O)c(I)c2)c(I)c1,Potency,[10],inactive
same,outcome,[11],inactive
same,outcome,[12],inactive
same,"activity change, negative = inhibition",[13]; at 57.5 µM (top of the series),3.04% (inactive)
same,max response,[13]; measured here: cell count channel max response,12.2%
same,max response,[13]; measured here: lipid channel max response,14.7%
same,Potency,[14],inactive
same,Potency,Furin (Homo sapiens),inactive
same,Potency,[5],inactive
same,Potency,[4],inactive
Cc1cccc(C)c1-n1c(SCC(=O)Nc2ccc(C(=O)O)cc2)nnc1-c1cccc([S+](=O)([O-])N2CCCC2)c1,Potency,Furin (Homo sapiens),inactive
same,Potency,[1],inactive
same,Potency,[2],70.8 µM (active)
same,Potency,[3],89.1 µM (active)
same,Potency,[4],inactive
O=C(COc1ccc(F)cc1)Nc1ccc(C(=O)OCc2cc(=O)n3nc(C4CC4)sc3n2)cc1,Potency,Furin (Homo sapiens),inactive
same,Potency,[5],inactive
same,Potency,[4],inactive
